Growth data for 14 molecules are collected here from PubChem BioAssay (NCI).

What all share (test): NCI-60 one-dose screen, 48 h (100 = growth as untreated, 0 = no growth, -100 = all killed)
Common to all, as to details: 10 µM unless noted

Test [1] has as its system SR leukemia.
Test [2] has as its system RPMI-8226 leukemia.
The subject of test [3] is OVCAR-8 ovarian.
The test system of test [4] is OVCAR-5 ovarian.
Test [5] concerns OVCAR-4 ovarian.
The test system of test [6] is SK-OV-3 ovarian.
Test [7] has as its system IGROV1 ovarian.
Test [8] deals with OVCAR-3 ovarian.
For test [9], the system named is HS 578T breast.
The test system of test [10] is NCI/ADR-RES ovarian.

This is part of a sample that, as a whole, favours compounds with a hit. Of some 83,000 tested, about 20% had one in any assay.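 Growth was measured after 48 h exposure to one concentration of compound in 96-well plates. Values under 10 count as active.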 Unmarked numbers belong to inactive results. The source made the active and inactive calls.

Turning to `COc1cccc(C(Cc2ccccc2)Nc2ccccc2)c1OC` (stereo not given), the growth in test [1] is 102%; in [2], 89.7%; in test [3], 99%; in test [4], 103%; in test [5], 98.1%; in [6] it was 91.3%. The growth in [7] was 86.8%; in test [8] it was 98.4%; in test [9], 106%; in test [10] it was 98.2%.

Regarding `CC(=O)OCCCCCNc1ccccc1`, the growth in [1] is 88.4%; in test [2], 111%; in [3], 108%; in test [4], 97.5%; in [5], 92.8%; in test [6] it was 109%. In addition, the growth in [7] is 118%; in [8], 105%; in [9], 107%; in test [10], 102%.

In the case of `CCc1nc(C)cn1C(=O)OCc1nc2nc(Cl)nc(N3CCOCC3)c2[nH]1`, the growth was -16.1% (active) in test [1]; -33.1% (active) in [2]; -13.7% (active) in test [3]; -48.9% (active) in [4]; -33.9% (active) in test [5]; 70% in [6]. In addition, the growth is -48.1% (active) in [7], -80.9% (active) in [8], -6.6% (active) in test [9] and 2.83% (active) in test [10].

Consider `COc1ccc(-c2nc(SC(C)C)nc(NNC(N)=O)c2C#N)cc1`, for which the growth in [1] is 25.8%; in test [2], 93.9%; in test [3] it was 96.9%; in test [4], 85.6%; in [5] it was 94.6%; in test [6] it was 83.8%. Moreover, the growth in test [7] is 72.4%; in test [8], 81%; in test [9], 78.9%; in test [10], 70.7%.

In the case of `O=C(N/N=C/c1ccc(F)cc1)c1ccccc1Nc1cccc(C(F)(F)F)c1`, the growth in test [1] is 24%; in test [2], 93.1%; in test [3], 89.5%; in [4] it was 104%; in test [5] it was 84.4%; in test [6] it was 94.6%. For the same molecule, the growth in test [7] is 103%; in test [8] it was 81.3%; in [9] it was 112%; in test [10], 107%.

With `ClCC1(Cn2cnc3c(Cl)nc(Cl)nc32)COC1`, the growth was 86.1% in test [1]; 87.7% in test [2]; 105% in test [3]; 99.5% in test [4]; 93.3% in [5]; 93.8% in test [6]. The growth is 90.8% in test [7], 84.4% in test [8], 50.9% in test [9] and 106% in test [10].

In the case of `CS(=O)(=O)c1ccc(-c2cc3c(oc2=O)-c2ccccc2OC3O)cc1` (stereo not given), the growth in test [1] is 103%; in test [2], 90.6%; in test [3], 95.9%; in test [4], 98.2%; in test [5], 94%; in test [6] it was 92.8%. For the same molecule, the growth in test [7] is 102%; in test [8], 88.2%; in [9], 88.5%; in [10] it was 105%.

For `CC(C)(C#N)N1CCN(c2ccccc2Cl)CC1`, the growth in test [1] is 101%; in [2], 105%; in [3], 93.9%; in [4], 97.2%; in [5] it was 119%; in test [6], 103%. For the same molecule, the growth was 106% in test [7], 101% in test [8], 96.4% in test [9] and 98.8% in [10].

For the molecule `COc1ccc(C(O)c2cc3c(N)c(C(=O)Nc4ccc(Br)cc4)sc3nc2C)cc1` (stereo not given), the growth in test [1] was -8% (active); in test [2] it was -4.62% (active); in test [3], 30.6%; in test [4], 59%; in test [5] it was 42.9%; in test [6] it was 27.7%. Moreover, the growth in test [7] was 43.6%; in [8] it was -34.9% (active); in [9], 3.84% (active); in test [10] it was 18.5%.

On to `CC1NC(=S)NC(=O)/C1=C/c1cc(=O)oc2c1ccc1ccccc12` (stereo not given), for which the growth in test [1] was 94%; in [2] it was 102%; in test [3] it was 87.5%; in test [4], 105%; in test [5], 95.7%; in test [6] it was 94.4%. The growth in test [7] was 91.9%; in test [8] it was 100%; in test [9], 94.4%; in [10], 92.7%.

Regarding `O=C(NNc1nc(Cl)nc(N2CCN(C(c3ccccc3)c3ccccc3)CC2)n1)c1ccccc1`, the growth in test [1] was -37.4% (active); in test [2], 57.8%; in test [3], 3.15% (active); in test [4], 88.7%; in test [5], -16.1% (active); in test [6] it was 128%. The growth is -92.6% (active) in test [7], -90.5% (active) in test [8], 36.3% in test [9] and 20.7% in [10].

In the case of `Fc1ccc2nc3c(cc2c1)CSc1nnc(-c2ccc[nH]c2=S)n1N3`, the growth was 90.4% in test [1]; 95.5% in test [2]; 105% in test [3]; 95.4% in test [4]; 91.5% in test [5]; 86.9% in test [6]. Moreover, the growth is 86.7% in test [7], 109% in test [8], 96.3% in test [9] and 103% in [10].

Turning to `O=C(Nc1ccc(F)cc1)c1c(NC(=O)C(F)(F)F)sc2c1CCCCC2`, the growth was 2.35% (active) in test [1]; -36.8% (active) in [2]; 8.06% (active) in [3]; 22.7% in [4]; 4.42% (active) in test [5]; -16.8% (active) in test [6]. The growth in test [7] was 18.1%; in test [8], 4.39% (active); in test [9] it was -6.84% (active); in test [10], 0.19% (active).

Consider `Cc1cc(C(=O)Nc2ncnc3nc[nH]c23)no1`, for which the growth in test [1] was 89.6%; in test [2], 95%; in test [3] it was 102%; in [4], 116%; in test [5], 114%; in test [6], 97.2%. Moreover, the growth in [7] is 89.6%; in [8], 108%; in [9] it was 95.5%; in [10], 106%.
